Source: article PMC5540273 (PLoS ONE, 2017)

test system: PIK3C2G; conditions: concentration: 1 μM,replicates: in singlicate; n = 1
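Further: KINOMEscan kinase panel screen.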

| Compound | %Inh [%] |
| --- | --- |
| CSc1nccc(-c2c(-c3ccc(F)cc3)ncn2CCCN2CCOCC2)n1.Cl [SB-217146] | 0 |
| Cc1ccc(C(=O)Nc2ccc(Oc3ccc4nc(NC(=O)C5CC5)cn4c3)c(F)c2)c(=O)n1-c1ccccc1 | 0 |
| CC(C)S(=O)(=O)N1CCN(Cc2ccc3c(c2)nc(NC(=O)c2ccsc2)n3C[C@H](O)c2ccccc2)CC1 [GW635815] | 0 |
| CC(=O)Nc1nc2cnc(Nc3cc(NC(=O)c4cccc(CC(C)(C)C#N)c4)ccc3C)nc2s1 | 60 |
| Cn1ccc2ncnc(Oc3ccc(NC(=O)Nc4cccc(C(F)(F)F)c4)c(Cl)c3)c21 | 5 |
| O=C(Nc1n[nH]c2cc(-c3ccco3)ccc12)C1CC1 [SB-737447] | 17 |
| COc1cccc(OC)c1C(=O)Nc1cccc(-c2nn3ccccc3c2-c2ccnc(Nc3cccc(F)c3)n2)c1 [GSK361065] | 24 |
| CC(C)c1nc(-c2cccc(NS(=O)(=O)c3ccccc3)c2)c(-c2ccnc(Nc3ccc4c(c3)CN(C)CC4)n2)s1 [GSK1649598] | 0 |
| Cn1ccc2ncnc(Oc3ccc(NC(=O)Nc4cncc(C(F)(F)F)c4)c(Cl)c3)c21 | 0 |
| FC(F)(F)c1cc(Br)cc(Nc2nccc(-c3cnn4ncccc34)n2)c1 [GW810578] | 25 |
| CN(c1ccc2c(c1)nc(NCc1ccc(F)cc1)n2C)c1ccnc(Nc2ccc(CS(C)(=O)=O)cc2)n1.Cl [GW813244] | 0 |
| Cc1ccn2nc(-c3ccc(F)cc3)c(-c3ccncc3)c2c1.Cl [GW457859] | 20 |
| OCCn1cc(-c2cnc3nnn(Cc4ccc5ncccc5c4)c3n2)cn1 | 0 |
| COc1cc2ncn(-c3cc(OCC4CCCCC4)c(C(N)=O)s3)c2cc1OC [GSK204559] | 38 |
| CCn1c(-c2nonc2N)nc2cncc(Br)c21 [SB-738004] | 12 |
| CC(=O)c1c(-c2ccncc2)[nH]c(-c2ccncc2)c1C [GW493036] | 0 |
| CCOC(=O)N1CCC(n2cnc(-c3ccc(F)cc3)c2-c2ccnc(N)n2)CC1 [SB-219952] | 69 |
| O=C(NOCC1CC1)c1cc(Br)c(F)c(F)c1Nc1ccc(I)cc1Cl | 0 |
| CCn1c(-c2nonc2N)nc2cncc(CNC3CCNCC3)c21.Cl [SB-747651] | 0 |

| Compound | %Inh [%] |
| --- | --- |
| Cc1nnc(-c2ccc3occ(-c4ccc(S(C)=O)cc4)c3n2)o1 (centres unmarked) | 0 |
| CCCC(=O)Nc1n[nH]c2ncccc12 [SB-601436] | 0 |
| O=C(Nc1cccc(Oc2ccc3nccn3n2)c1)Nc1cccc(C(F)(F)F)c1 | 0 |
| C[C@@H]1CCN(C(=O)N2CCCC2)C[C@@H]1N(C)c1ncnc2[nH]ccc12 | 0 |
| c1ccc(Oc2ccc(Nc3ccnc4ccc(-c5ccccn5)cc34)cc2)cc1 [GW407034] | 0 |
| O=c1[nH]cc(-c2ccc(O)cc2)c2sc(-c3ccncc3)cc12 [GSK1033723] | 20 |
| CS(=O)(=O)Nc1ccc(-c2ccnc3[nH]ccc23)cc1 [GSK993273] | 3 |
| Cc1n[nH]c2cc(Nc3ccnc(Nc4cccc(CN5CCOCC5)c4)n3)ccc12 [GW682569] | 0 |
| O=C(Nc1ccc(Oc2ccc3nc(NC(=O)C4CC4)cn3n2)c(F)c1)c1cccn(-c2ccccc2)c1=O | 0 |
| C[C@@H]1CNc2c(sc3ccc4nc(-c5ccc(O)cc5)ccc4c23)C(=O)N1 | 28 |
| C[C@@H]1CNc2c(sc3ccc4nc(-c5ccncc5)ccc4c23)C(=O)N1 | 2 |
| Cn1cc(-c2cccc3c(N)c(C(N)=O)nnc23)cn1 | 26 |
| C[C@@H](Oc1cc(-n2cnc3cc(-c4cnn(C)c4)ccc32)sc1C(N)=O)c1ccccc1Cl [GSK580432] | 0 |
| COC(=O)c1cccc(NC(=O)NC2CCN(c3ccnc(Nc4cc(OC)c(OC)c(OC)c4)n3)C2)c1 (centres unmarked) [GSK1379767] | 0 |
| CN1CCN(CCCNc2nccc(-c3c(-c4ccc(F)cc4)nn4cc(C(N)=O)ccc34)n2)CC1 [GW622475] | 0 |
| NC(=O)c1ccc(-c2cc3ncnc(SCC(=O)O)c3s2)cc1 | 20 |
| C[C@@H](Oc1cc(-n2cnc3ccc(-c4ccncc4)cc32)sc1C(N)=O)c1ccccc1Cl [GSK483724] | 6 |
| CCNCC(Cc1ccccc1)NC(=O)c1cc(Br)c(-c2ccnc3[nH]ccc23)s1.Cl.Cl (centres unmarked) [GSK1383280] | 0 |

test system: PIK3CA; conditions: concentration: 1 μM,replicates: in singlicate; n = 1

| Compound | %Inh [%] |
| --- | --- |
| CSc1nccc(-c2c(-c3ccc(F)cc3)ncn2CCCN2CCOCC2)n1.Cl [SB-217146] | 17 |
| Cc1ccc(C(=O)Nc2ccc(Oc3ccc4nc(NC(=O)C5CC5)cn4c3)c(F)c2)c(=O)n1-c1ccccc1 | 0 |
| CC(C)S(=O)(=O)N1CCN(Cc2ccc3c(c2)nc(NC(=O)c2ccsc2)n3C[C@H](O)c2ccccc2)CC1 [GW635815] | 0 |
| CC(=O)Nc1nc2cnc(Nc3cc(NC(=O)c4cccc(CC(C)(C)C#N)c4)ccc3C)nc2s1 | 11 |
| Cn1ccc2ncnc(Oc3ccc(NC(=O)Nc4cccc(C(F)(F)F)c4)c(Cl)c3)c21 | 0 |
| O=C(Nc1n[nH]c2cc(-c3ccco3)ccc12)C1CC1 [SB-737447] | 0 |
| COc1cccc(OC)c1C(=O)Nc1cccc(-c2nn3ccccc3c2-c2ccnc(Nc3cccc(F)c3)n2)c1 [GSK361065] | 0 |
| CC(C)c1nc(-c2cccc(NS(=O)(=O)c3ccccc3)c2)c(-c2ccnc(Nc3ccc4c(c3)CN(C)CC4)n2)s1 [GSK1649598] | 10 |
| Cn1ccc2ncnc(Oc3ccc(NC(=O)Nc4cncc(C(F)(F)F)c4)c(Cl)c3)c21 | 0 |
| FC(F)(F)c1cc(Br)cc(Nc2nccc(-c3cnn4ncccc34)n2)c1 [GW810578] | 3 |
| CN(c1ccc2c(c1)nc(NCc1ccc(F)cc1)n2C)c1ccnc(Nc2ccc(CS(C)(=O)=O)cc2)n1.Cl [GW813244] | 27 |
| Cc1ccn2nc(-c3ccc(F)cc3)c(-c3ccncc3)c2c1.Cl [GW457859] | 0 |
| OCCn1cc(-c2cnc3nnn(Cc4ccc5ncccc5c4)c3n2)cn1 | 0 |
| COc1cc2ncn(-c3cc(OCC4CCCCC4)c(C(N)=O)s3)c2cc1OC [GSK204559] | 0 |
| CCn1c(-c2nonc2N)nc2cncc(Br)c21 [SB-738004] | 0 |
| CC(=O)c1c(-c2ccncc2)[nH]c(-c2ccncc2)c1C [GW493036] | 0 |
| CCOC(=O)N1CCC(n2cnc(-c3ccc(F)cc3)c2-c2ccnc(N)n2)CC1 [SB-219952] | 15 |
| O=C(NOCC1CC1)c1cc(Br)c(F)c(F)c1Nc1ccc(I)cc1Cl | 0 |
| CCn1c(-c2nonc2N)nc2cncc(CNC3CCNCC3)c21.Cl [SB-747651] | 0 |

| Compound | %Inh [%] |
| --- | --- |
| Cc1nnc(-c2ccc3occ(-c4ccc(S(C)=O)cc4)c3n2)o1 (centres unmarked) | 0 |
| CCCC(=O)Nc1n[nH]c2ncccc12 [SB-601436] | 0 |
| O=C(Nc1cccc(Oc2ccc3nccn3n2)c1)Nc1cccc(C(F)(F)F)c1 | 0 |
| C[C@@H]1CCN(C(=O)N2CCCC2)C[C@@H]1N(C)c1ncnc2[nH]ccc12 | 2 |
| c1ccc(Oc2ccc(Nc3ccnc4ccc(-c5ccccn5)cc34)cc2)cc1 [GW407034] | 0 |
| O=c1[nH]cc(-c2ccc(O)cc2)c2sc(-c3ccncc3)cc12 [GSK1033723] | 0 |
| CS(=O)(=O)Nc1ccc(-c2ccnc3[nH]ccc23)cc1 [GSK993273] | 0 |
| Cc1n[nH]c2cc(Nc3ccnc(Nc4cccc(CN5CCOCC5)c4)n3)ccc12 [GW682569] | 3 |
| O=C(Nc1ccc(Oc2ccc3nc(NC(=O)C4CC4)cn3n2)c(F)c1)c1cccn(-c2ccccc2)c1=O | 0 |
| C[C@@H]1CNc2c(sc3ccc4nc(-c5ccc(O)cc5)ccc4c23)C(=O)N1 | 5 |
| C[C@@H]1CNc2c(sc3ccc4nc(-c5ccncc5)ccc4c23)C(=O)N1 | 0 |
| Cn1cc(-c2cccc3c(N)c(C(N)=O)nnc23)cn1 | 0 |
| C[C@@H](Oc1cc(-n2cnc3cc(-c4cnn(C)c4)ccc32)sc1C(N)=O)c1ccccc1Cl [GSK580432] | 0 |
| COC(=O)c1cccc(NC(=O)NC2CCN(c3ccnc(Nc4cc(OC)c(OC)c(OC)c4)n3)C2)c1 (centres unmarked) [GSK1379767] | 0 |
| CN1CCN(CCCNc2nccc(-c3c(-c4ccc(F)cc4)nn4cc(C(N)=O)ccc34)n2)CC1 [GW622475] | 0 |
| NC(=O)c1ccc(-c2cc3ncnc(SCC(=O)O)c3s2)cc1 | 0 |
| C[C@@H](Oc1cc(-n2cnc3ccc(-c4ccncc4)cc32)sc1C(N)=O)c1ccccc1Cl [GSK483724] | 53 |
| CCNCC(Cc1ccccc1)NC(=O)c1cc(Br)c(-c2ccnc3[nH]ccc23)s1.Cl.Cl (centres unmarked) [GSK1383280] | 0 |
